One may read the % Inhibition as the change of the read-out against control, counted positive when it falls.

Like-named read-outs stand apart in the source and are kept apart here. Screen size: about 13,000 compounds; about 3,200 (25%) showed an effect of 50% or more. This is one part of the list.

The test has as its system P. falciparum stage V gametocytes. Further details: BacTiter-Glo ATP luminescence viability of purified stage V gametocytes in 384-well plates, per cent inhibition versus DMSO. The settings on record: 48 h, 5 µM, inhibitor.

In the case of `Oc1ccc(CCNc2nc(NCCCOc3ccccc3-c3ccncc3)nc(N3CCNCC3)n2)cc1` [TCMDC-134138], the “% Inhibition” value came out at 16.05%.

As to `Cc1ccc(NC(=O)c2cc([N+](=O)[O-])ccc2NCc2cccnc2)cc1Cl` [TCMDC-124571], the “% Inhibition” value was 7.674%. As for `N#Cc1ccc(CN2CCCN(Cc3cccc(NC(=O)c4cc5ccccc5s4)c3)CC2)cc1` [TCMDC-141866], the “% Inhibition” value is listed as -28.76%.

For `O=c1[nH]nc(-c2ccc(N3CCCC3)c([N+](=O)[O-])c2)c2ccccc12` [TCMDC-123666], the “% Inhibition” value is on record as 91.56%.

As for `Cc1noc(C)c1-c1ccc2c(Nc3cccc4c3-c3ccccc3C4=O)c(C(=O)NCc3ccccc3I)cnc2c1` [TCMDC-136308], the “% Inhibition” value is 93.19%. For `COc1ccc(-c2cc(-c3nc4ccc(CN)cc4[nH]3)c(=O)n(C)c2)cc1OC` [TCMDC-135048], the “% Inhibition” value is 18.44%. In the case of `CN(C)Cc1ccc(-c2cc3ncnc(Nc4ccc(OCc5cccc(F)c5)c(Cl)c4)c3s2)[nH]1` [TCMDC-135507], the “% Inhibition” value was 40.2%. `O=C(C1COc2ccccc2O1)N(CCCn1ccnc1)Cc1csc(-c2ccc(CNCc3ccccc3)cc2)n1` (stereo not drawn) [TCMDC-141813]: the “% Inhibition” value is on record as 25.07%. Take `CCn1ccc2c(N3CCCCS3(=O)=O)cc(C(=O)N[C@@H](Cc3ccccc3)[C@H](O)CNC(C)(C)CCCC(C)C)cc21` [TCMDC-135311]: the “% Inhibition” value worked out at 61.66%. With `CCOc1ccc(-c2cc3nc(C4CCNCC4)c(C(=O)Nc4ccc(C)cc4Cl)cn3n2)cc1` [TCMDC-125296], the “% Inhibition” value worked out at 121.3%.

With `Cc1ccc(-n2ncc(C(=O)Nc3cc(Cl)cc(Cl)c3)c2C2CCNCC2)cc1C` [TCMDC-124409], the “% Inhibition” value turned out to be 57.45%. Take `Cc1ccc(NC(=S)NC2CCN(CCCCCNC(=O)/C=C/c3ccc(Cl)c(Cl)c3)CC2)cc1Cl` [TCMDC-135901]: the “% Inhibition” value worked out at 122.2%. For the compound `CC1CCN(Cc2c(O)ccc3c(=O)c(-c4nc5ccccc5s4)c(N)oc23)CC1` [TCMDC-124313], the “% Inhibition” value is reported as 12.71%. For `Nc1nc2c(ncn2COC2COP(=O)(O)OC2)c(=O)[nH]1` (stereo not drawn) [TCMDC-138021], the “% Inhibition” value is recorded as 10.06%. For the compound `O=C(N[C@@H](CC1CCCCC1)C(=O)NC1CCCCCC1)c1ccc(O)c(-c2ccc(Cl)c(Cl)c2)c1` [TCMDC-140847], the “% Inhibition” value is reported as 37.48%. Still for that read-out and setting: as for `COc1cccc(NC(=O)NC2CCN(CCCCCNC(=O)/C=C/c3ccc(Cl)c(Cl)c3)CC2)c1` [TCMDC-139388], the figure is 31.25%.

For the compound `CC(C)(C)OC(=O)Nc1cccc(-c2csc(N=C(N)N)n2)c1` [TCMDC-139458], the “% Inhibition” value stood at -7.948%. As to `O=C(C1CCN(C(c2ccccc2)c2ccc(Cl)c(Cl)c2)CC1)N1CC=CC1` (stereo not drawn) [TCMDC-135516], the “% Inhibition” value came out at -15.6%.

As for `Oc1ccc2[nH]c(-c3cccc(F)c3)nc2c1CN1CCC(N2CCCC2)CC1` [TCMDC-136357], the “% Inhibition” value is -60.35%. The same measure, in the same setting: the result for `COc1ccc(-c2nonc2NC(=O)c2ccc(C(C)(C)C)cc2)cc1OC` [TCMDC-125404] reads 42%; that for `CN(C)CCN(C)C(=O)c1cc(-c2ccncc2)c(-c2ccc(Cl)c(O)c2)o1` [TCMDC-141393], -25.23%; that for `c1ccc(CNCc2cccc(-c3ccc(-c4nc5ccccc5[nH]4)cc3)c2)cc1` [TCMDC-132700], 26.72%. Same read-out and setting: as for `CC(=O)c1ccccc1OCCSc1nnc(Cc2cccs2)n1C1CCCCC1` [TCMDC-123554], the figure is -19.51%. For the compound `O=C(CCNc1ccnc(NCCc2ccc(F)cc2)n1)Nc1ccccc1` [TCMDC-134824], the “% Inhibition” value was found to be 63.53%. On the same count and under the same terms, the result for `CCN(CCCN1CCCCC1)c1cc(C)nc(Nc2ccc(C)c(Cl)c2)n1` [TCMDC-132438] reads -8.632%; that for `COc1ccc(C(=O)N2CCN(c3ccc([N+](=O)[O-])c(NC4CC4)c3)CC2)cc1Br` [TCMDC-123659], 105.4%.

As for `O=C(Nc1ccc(OC2CCN(Cc3ccco3)CC2)c(Cl)c1)c1ccc2ncccc2c1` [TCMDC-133984], the “% Inhibition” value was 86.08%. Same read-out and setting: as for `O=C(Nc1cccc(CN2CCCN(Cc3ncc[nH]3)CC2)c1)c1ccc(Cl)c(Cl)c1` [TCMDC-141833], the figure is -19.06%; as for `CCn1cnc2c(N3CCCC3=O)cc(C(=O)N[C@@H](Cc3ccccc3)[C@H](O)CNC3CCCCC3)cc21` [TCMDC-135231], -30.5%.

Turning to `Cc1cc(N2CCOCC2)nc2ccc(NC(=O)c3ccc(Cl)c([N+](=O)[O-])c3)cc12` [TCMDC-125441], the “% Inhibition” value is reported as -11.29%. Still for that read-out and setting: as for `COc1cccc(CNC(=O)NC2CCN(c3ccnc(Nc4ccc(F)cc4)n3)C2)c1` (stereo not drawn) [TCMDC-133604], the figure is -32.96%; as for `Cc1cccc2nc(-c3ccc(-c4ccc(CN5CC(C)OC(C)C5)cc4)cc3)[nH]c12.O=C(O)C(F)(F)F` (stereo not drawn) [TCMDC-133823], -0.7329%.

For `CN(CCCCCN1CCC(NC(=O)Nc2ccc(Oc3ccccc3)cc2)C1)C(=O)/C=C/c1ccc(Cl)c(Cl)c1` (stereo not drawn) [TCMDC-139532], the “% Inhibition” value is -7.519%. `O=C1COc2ccccc2N1CCN1CCC(NCc2ccc(-c3cccs3)cc2)CC1` [TCMDC-135135]: the “% Inhibition” value is -33.37%. Turning to `O=C(Nc1ccc(N2CCN(c3ncccc3C(F)(F)F)CC2)nc1)c1cccs1` [TCMDC-125784], the “% Inhibition” value came to 10.79%. On the same count and under the same terms, as for `Cc1cccc2[nH]c(-c3ccc(-c4ccc(NC(=O)Nc5ccc(F)c(F)c5F)cc4)cc3)nc12` [TCMDC-133232], the figure is 3.128%. For the compound `COc1ccc(N2CCN(CCCCNC(=O)c3ccc(NC(=O)c4cccc(Cl)c4)cc3)CC2)c(OC)c1` [TCMDC-138183], the “% Inhibition” value was 74.19%. Same read-out and setting: as for `c1cncc(-c2cc(N3CCc4ccccc4C3)nc(-c3ccncc3)n2)c1` [TCMDC-125419], the figure is 60.68%. With `CC(C)CCN1CCC(Oc2ccc(NC(=O)c3cccs3)cc2Cl)CC1` [TCMDC-133974], the “% Inhibition” value came out at 92.16%. With `Cc1cccc2nc(-c3ccc(-c4ccc(C(=O)NCCN5CCCC5)cc4)cc3)[nH]c12` [TCMDC-132320], the “% Inhibition” value was 6.886%.

In the case of `CCCCOc1cc2[nH]cc(C(=O)OCC)c(=O)c2cc1OCCCC` [TCMDC-137523], the “% Inhibition” value came to 63.76%. As for `Cc1cc(N[C@@H](Cc2ccccc2)C(=O)NCc2cccs2)nc(NCCOc2ccccc2)n1` [TCMDC-134758], the “% Inhibition” value is reported as 28.84%. For the compound `N#Cc1ccc2c(c1)CN(CC[C@H]1CC[C@H](NC(=O)/C=C/c3c[nH]c4ccccc34)CC1)CC2` [TCMDC-139191], the “% Inhibition” value (% Inhibition) is -21.51%. As to `OC(CNc1ccnc(Nc2cccc(CCN3CCOCC3)c2)n1)c1ccccc1` (stereo not drawn) [TCMDC-136463], the “% Inhibition” value turned out to be 12.7%. Consider `Cc1cccc2[nH]c(-c3ccc(-c4ccc(CN5CCN(CCO)CC5)cc4)s3)nc12` [TCMDC-133027], for which the “% Inhibition” value is listed as 2.277%. On to `Cc1[nH]c2ccc(NS(C)(=O)=O)cc2c1C1CCN(CCC2CCN(C(=O)/C=C/c3ccc(Cl)c(Cl)c3)CC2)CC1` [TCMDC-140126], for which the “% Inhibition” value is -29.87%. As for `O=C(Nc1cccc(-c2ccc(-c3nc4ccc(C(F)(F)F)cc4[nH]3)cc2)c1)Nc1ccc(F)c(F)c1F` [TCMDC-133224], the “% Inhibition” value was found to be -27.79%.

In the case of `CC[C@H](C)CNC(=O)c1cncc(-c2cccc(CN3CCC(N4CCCC4)CC3)c2)c1` [TCMDC-134226], the “% Inhibition” value is listed as 16.8%. Turning to `CC(=O)Nc1ccc2[nH]cc(C3CCN(CC4CCN(C(=O)/C=C/c5ccc(Cl)c(Cl)c5)CC4)CC3)c2n1` [TCMDC-140112], the “% Inhibition” value is given as -22.97%.

`CC(C)N1CCN(CCCNc2c3ccccc3nc3ccccc23)CC1` [TCMDC-137547]: the “% Inhibition” value is on record as 96.57%. As to `CCCCNC(=O)C(C)NC(=O)c1ccc(O)c(-c2ccc(Cl)c(Cl)c2)c1` (stereo not drawn) [TCMDC-140838], the “% Inhibition” value amounted to 12%. On to `O=C(/C=C/c1ccc(Cl)c(Cl)c1)NCCCCCN1CCCC(C(=O)Nc2ccc(Cl)c(Cl)c2)C1` (stereo not drawn) [TCMDC-136126], for which the “% Inhibition” value turned out to be 74.26%. On the same count and under the same terms, as for `CC1(C)CCCN(c2ncc(-c3cccc(CNCc4ccccc4O)c3)cn2)C1` [TCMDC-133139], the figure is 32.42%; as for `CSc1ccc(C=CC(=O)NC(=O)c2ccccc2O)cc1` [TCMDC-123758], 32.47%. Regarding `NC1=NC2(CCCCC2)N(OCCCCCCN2C(=O)c3ccccc3C2=O)C(N)=N1` [TCMDC-140537], the “% Inhibition” value is on record as 2.277%. As for `CC(=O)c1ccc(-c2ccc(C(=O)NCCCCN3CCC(c4ccc5c(c4O)CCCC5)CC3)cc2)cc1` [TCMDC-138653], the “% Inhibition” value stood at 60.63%.

`Cc1cccc2[nH]c(-c3cccc(-c4cccc(NC(=O)NCc5cccc(F)c5)c4)c3)nc12` [TCMDC-133291]: the “% Inhibition” value came out at 37.78%. As for `C=C[C@]1(C)C[C@@H](OC(=O)CSC2CN3CCC2C3)[C@@]2(C)C3C(=O)CC[C@@]3(CC[C@H]2C)[C@@H](C)[C@@H]1O` (stereo partly drawn) [TCMDC-139185], the “% Inhibition” value came to 16.51%. As to `O=C(/C=C/c1cccc(C(F)(F)F)c1)NCCCCCN1CCC(c2c[nH]c3ccccc23)CC1` [TCMDC-139212], the “% Inhibition” value was found to be -27.28%. As for `Nc1nc(N)c2c(ccc3c2ncn3Cc2ccccc2)n1` [TCMDC-137749], the “% Inhibition” value worked out at 33.84%. As for `O=C(/C=C/c1ccc(Cl)c(Cl)c1)NCCCCCN1CCC(c2c[nH]c3ccccc23)C(O)C1` (stereo not drawn) [TCMDC-139694], for the setting “% Inhibition”, the “% Inhibition” value is recorded as -6.926%. Take `CC1(C)N=C(N)N=C(N)N1OCCSc1ccccc1` [TCMDC-131670]: the “% Inhibition” value was -8.546%. Same read-out and setting: the result for `COc1ccc(-c2ccc(NC(=O)c3cccs3)cc2)cc1CN1CCCN(C)CC1` [TCMDC-132509] reads -9.366%; that for `Cc1ccc(/C=C/C(=O)NC2CCC(N3CCC(c4ccccc4C)CC3)CC2)cc1F` (stereo not drawn) [TCMDC-133514], -74.34%. On the same count and under the same terms, as for `O=C(Nc1cccc(-c2cccc(-c3nc4ccccc4[nH]3)c2)c1)c1cccnc1` [TCMDC-136928], the figure is 76.9%; as for `COc1cc(NCC2(CNCc3cn(Cc4ccccc4)c4ccccc34)CCCCC2)nc2ccccc12.Cl` [TCMDC-140539], 107.8%; as for `CCn1c(C(C)C)cc2c3c(N)nc(N)nc3ccc21` [TCMDC-137856], 56.38%. On to `COc1cccc(COCC(O)CN(CCc2ccccn2)C(=O)c2ccccc2F)c1` (stereo not drawn) [TCMDC-141311], for which the “% Inhibition” value is given as 5.48%. On to `CCCCCCn1c(Sc2ccc(C#N)c([N+](=O)[O-])c2)nnc1-c1ccc(OC)cc1` [TCMDC-135604], for which the “% Inhibition” value is listed as 12.04%.

These data come from paper PMC4552634, “A New Set of Chemical Starting Points with Plasmodium falciparum Transmission-Blocking Potential for Antimalarial Drug Discovery” (PLoS ONE, 2015).
